Hits are enriched below; roughly 2.6% of the tested compounds scored in any of these assays.
Cruzain Triton = inhibitors of Trypanosoma cruzi cruzain with detergent; P25779; purified cruzain, Z-FR-AMC fluorescence, 0.01% Triton; Potency, µM, for inactives: max response, negative = inhibition, usual class: inhibitors; 200,000 compounds, 0.43% hits; AID 1478;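 further: plate controls were neutral wells for no effect and buffer without enzyme for full effect; nearly all actives have a fitted effect of over 40% in size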
Target sequence (P25779 123-467 limits assumed): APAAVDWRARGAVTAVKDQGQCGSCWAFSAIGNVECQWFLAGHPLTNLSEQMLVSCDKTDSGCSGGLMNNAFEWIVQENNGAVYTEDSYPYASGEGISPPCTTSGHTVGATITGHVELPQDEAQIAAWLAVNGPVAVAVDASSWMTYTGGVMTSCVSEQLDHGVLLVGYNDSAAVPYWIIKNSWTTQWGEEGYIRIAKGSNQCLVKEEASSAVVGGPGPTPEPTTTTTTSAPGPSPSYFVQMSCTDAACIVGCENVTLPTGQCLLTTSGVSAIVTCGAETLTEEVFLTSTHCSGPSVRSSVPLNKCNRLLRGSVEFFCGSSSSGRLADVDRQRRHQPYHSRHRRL
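15 min RT preincubation of 1.5 nM cruzain with compound, then 2 uM Z-FR-AMC added; kinetic AMC fluorescence, 60 s delta. Triton X-100 0.01%, pH 5.5.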
Cruzain inh noDet = inhibitors of Trypanosoma cruzi cruzain without detergent; P25779; purified cruzain, Z-FR-AMC fluorescence, no detergent; Potency, µM, inactives show max response, negative = inhibition, most hits filed as inhibitors; 200,000 compounds, 2.3% hits;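 further: plate controls were enzyme without inhibitor for no effect and buffer without enzyme for full effect; nearly all actives have a fitted effect of over 40% in size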
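Purified cruzain at 1.5 nM, pre-incubated 15 min with compound at room temperature in 100 mM sodium acetate pH 5.5, 5 mM DTT, 0.00005% Triton X-100. Reaction started with 2 uM Z-FR-AMC; AMC fluorescence increase over 60 s gives rate.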
Active calls of the source: *; u = inconclusive. The call rests on the fitted dose curve; in most records, active means well fitted curve in the direction sought with a large enough effect; inconclusive means small, poorly fitted or top-dose-only effect, or another doubt; inactive means no such curve, though single readings can be large; an effect the other way counts as inactive or inconclusive. Potency means the concentration at half of the fitted maximal effect.

SMILES	Cruzain Triton	Cruzain inh noDet
Cc1ccc(C)c(N2CCN(C(=O)CCS(=O)(=O)c3ccc4c(c3)CC(=O)N4C)CC2)c1	-4%	u
Cc1cccc(OCC(=O)Nc2ccc(N3CCCC3)cc2)c1C	u	3.2µM*
Oc1c(C(c2ccccc2F)N2CCN(Cc3ccccc3)CC2)sc2nc(-c3ccco3)nn12 (stereo unspecified)	-6%	4%
O=C(O)[C@H]1CCCC[C@@H]1C(=O)Nc1nc2ccccc2[nH]1	1%	4%
O=C(c1ccc(COc2ccc(F)cc2)o1)n1cccn1	16µM*	13µM*
COc1ccc(-c2nnc(NC(=O)c3ccc(S(=O)(=O)N4CCc5ccccc5C4)cc3)o2)cc1	-1%	-10%
Cc1cccc(N2CCN(S(=O)(=O)c3c(C(=O)N4CCC(C)CC4)c(C)n(C)c3C)CC2)c1C	-7%	u
COc1cc(/C=C\c2ccc(OC)cc2OC)cc(OC)c1	0%	9%
CC1Cc2nc(SCC(=O)Nc3ccc4c(c3)OCO4)n(Cc3ccccc3)c(=O)c2S1 (stereo unspecified)	-2%	32µM*
Cc1cc(C)cc(OCC(=O)Nc2ccc(F)cc2)c1	0%	-19%
O=C(/C=C/Nc1ccc(S(=O)(=O)Nc2ncccn2)cc1)c1ccc(Cl)c(Cl)c1	-5%	32µM*
O=C(Cn1c(=O)n(Cc2ccc(C(=O)NCc3ccc4c(c3)OCO4)cc2)c(=O)c2ccccc21)Nc1ccccc1F	-2%	13µM*
CCCCC(=O)Nc1cc(-c2cn3cccnc3n2)ccc1C	3%	5%
COc1ccc(C(=O)c2c(N)c(-c3nc(-c4ccccc4)cs3)c3ccccn23)cc1	-3%	7.9µM*
Cc1ccc(N2C(=O)CS(=O)(=O)C23C(=O)N(Cc2ccc(Cl)cc2)c2ccccc23)cc1C (stereo unspecified)	-3%	13µM*
CN(C)CC/C=C1/c2ccccc2Sc2c(O)cc(Cl)cc21	-15%	25µM*
O=C(CSc1nnc(C2CC2)n1Cc1ccccc1)c1cc2ccccc2o1	-4%	16µM*
CCN(CC)C(=O)CSc1nnc(CCN)o1	4%	-10%
Cc1nn(Cc2ccc(C(=O)n3cccn3)o2)c(C)c1Br	-7%	1%
CCOc1ccc(OCC)c(NC(=O)c2nnn(Cc3cc(Br)ccc3OC)c2N)c1	1%	-2%
O=C(CNC(=O)c1ccco1)NCC(=O)OC(C(=O)c1ccccc1)c1ccc(Cl)cc1 (stereo unspecified)	u	-26%
CCC(=O)Nc1ccc(CC)cc1-c1nc2ccccc2n(Cc2ccccc2)c1=O	-4%	7%
Cc1ccc(S(=O)(=O)N(Cc2ccc(Cl)cc2)c2ccccc2C(=O)NCc2ccco2)cc1	-5%	18%
CC(C(=O)N(C)C)N(C#N)c1nc(N(C)C)nc(N(C)C)n1 (stereo unspecified)	2%	-13%
O=C(Nc1ccc2oc(-c3ccc4ccccc4c3)nc2c1)c1ccc(Cl)c(Cl)c1	0%	-3%
SMILES	Cruzain Triton	Cruzain inh noDet
Cc1sc(NC(=O)C2CCCC2)c(C#N)c1C	-18%	-17%
Cc1cc(C)nc(SCc2nnc(SCC(=O)Nc3nc(-c4ccccc4)cs3)n2-c2ccccc2)n1	5%	u
COc1ccc(-c2nc3cnc(OC)nc3n(-c3ccc(OC)cc3)c2=O)cc1	-4%	18%
COCCNC(=O)C1(C)Oc2ccccc2NC1=O (stereo unspecified)	-4%	-2%
Cc1ccc(/C=C/C(=O)NC2CCCCCCC2)o1	22µM*	20µM*
CCSc1nnc(NC(=O)COc2ccccc2)s1	-5%	u
CSC[C@@H]1NC(=S)N(c2ccc(C)cc2)C1=O	-1%	13µM*
Nc1nc(-c2ccco2)nc(N2CCCCC2)n1	-1%	-17%
CCOc1cccc(CNC(=O)c2ccc(N3CCCC3)c(NC(=O)NCc3ccc(F)cc3)c2)c1	-1%	4%
CCC(=O)NC(NC(=S)Nc1ccc(S(N)(=O)=O)cc1)C(Cl)(Cl)Cl (stereo unspecified)	-4%	11%
O=C(CSc1ccc2nc(-c3ccccc3)cn2n1)Nc1ccccc1	-1%	u
O=c1c(-c2cccs2)nc2cnc(Oc3cccc(Cl)c3)nc2n1C1CC1	1%	3%
COc1ccc(Cn2c(O)c(C=Nc3ccccc3)c3ccccc3c2=O)cc1	-5%	u
COc1ccc(/C=N/n2cc(-c3ccc(OC)cc3)nc2N)cc1	-8%	32µM*
Cc1nc(NC2CCCCC2)c2nc(-c3ccccc3)n(CC3CCN(C)CC3)c2n1	-3%	-2%
COc1cccc(N2CCN(C(=O)Cn3ncc4c(=O)oc5ccccc5c43)CC2)c1	0%	5%
CCNc1cc2oc(=O)c(CN3CCOCC3)c(C)c2cc1C	28µM*	u

High-throughput results: PubChem, National Center for Advancing Translational Sciences (NCATS)
